Measurements reported in the supplement of paper PMC11732987, “Enantioselective OTUD7B fragment discovery through chemoproteomics screening and high-throughput optimisation” (Communications Chemistry, 2025).

Legend:
Experiment in all cases: log2 ratio of Biotin-Ahx-Ub-VS probe labelling (fragment/DMSO); higher = less target engagement (more negative = stronger competition), active = hit call of the paper (q ≤ 0.05, log2 ratio ≤ -1)
Conditions in all cases: compound concentration: 200 uM; treatment time: 3 h
USP42 = target: T1, USP42 (UniProt Q9H9J4)
T1 sequence (whole entry): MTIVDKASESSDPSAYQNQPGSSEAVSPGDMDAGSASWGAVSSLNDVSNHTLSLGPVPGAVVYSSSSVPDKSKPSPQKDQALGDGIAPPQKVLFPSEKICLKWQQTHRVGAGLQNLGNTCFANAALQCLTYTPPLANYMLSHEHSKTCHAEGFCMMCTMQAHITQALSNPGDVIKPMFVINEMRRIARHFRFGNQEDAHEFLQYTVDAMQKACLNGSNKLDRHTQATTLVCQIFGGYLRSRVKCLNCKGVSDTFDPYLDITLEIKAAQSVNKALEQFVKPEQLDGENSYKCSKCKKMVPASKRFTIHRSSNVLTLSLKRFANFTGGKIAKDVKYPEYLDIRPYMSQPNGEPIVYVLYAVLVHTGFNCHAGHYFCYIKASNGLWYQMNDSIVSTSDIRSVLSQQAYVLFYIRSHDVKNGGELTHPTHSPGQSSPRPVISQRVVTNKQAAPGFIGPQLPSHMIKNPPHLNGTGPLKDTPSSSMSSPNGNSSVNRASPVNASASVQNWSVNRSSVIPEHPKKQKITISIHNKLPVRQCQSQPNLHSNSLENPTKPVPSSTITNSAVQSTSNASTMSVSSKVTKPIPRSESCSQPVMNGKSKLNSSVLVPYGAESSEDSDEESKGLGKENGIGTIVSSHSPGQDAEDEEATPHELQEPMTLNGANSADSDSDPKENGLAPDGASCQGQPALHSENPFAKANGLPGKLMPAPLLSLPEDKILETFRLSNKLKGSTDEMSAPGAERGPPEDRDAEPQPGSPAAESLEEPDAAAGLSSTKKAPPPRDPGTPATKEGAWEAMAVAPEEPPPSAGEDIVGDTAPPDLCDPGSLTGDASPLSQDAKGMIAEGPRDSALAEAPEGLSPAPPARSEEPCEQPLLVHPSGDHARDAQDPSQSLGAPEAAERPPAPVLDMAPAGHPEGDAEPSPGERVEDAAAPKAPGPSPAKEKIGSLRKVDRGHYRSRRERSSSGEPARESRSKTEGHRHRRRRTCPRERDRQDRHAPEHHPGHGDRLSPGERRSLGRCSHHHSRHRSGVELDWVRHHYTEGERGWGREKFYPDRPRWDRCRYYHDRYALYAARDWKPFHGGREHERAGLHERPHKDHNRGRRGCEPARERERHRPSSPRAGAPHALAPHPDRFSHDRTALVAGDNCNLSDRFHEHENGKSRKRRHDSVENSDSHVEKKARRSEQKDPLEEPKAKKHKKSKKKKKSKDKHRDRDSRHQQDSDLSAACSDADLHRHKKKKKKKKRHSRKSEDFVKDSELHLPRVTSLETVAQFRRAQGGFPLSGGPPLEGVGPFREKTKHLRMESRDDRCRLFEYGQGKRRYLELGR
Outline: (§1)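 Average log2 ratios of fragment over vehicle were obtained by unpaired t-test from global-median-normalised Spectronaut label-free quantities. Proteins with ≥2 unique peptides were included. HEK293T lysate (495 µg per sample) was treated in triplicate with fragment at 200 µM or vehicle for 3 h, then with Biotin-Ahx-Ub-VS at 0.5 µM final for 1 h, and labelled DUBs were NeutrAvidin-enriched and run by diaPASEF LC-MS/MS.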

USP46 = USP46 (UniProt P62068)
Outline: as §1

USP47 = target: T2, USP47 (UniProt Q96K76)
T2 sequence (whole entry): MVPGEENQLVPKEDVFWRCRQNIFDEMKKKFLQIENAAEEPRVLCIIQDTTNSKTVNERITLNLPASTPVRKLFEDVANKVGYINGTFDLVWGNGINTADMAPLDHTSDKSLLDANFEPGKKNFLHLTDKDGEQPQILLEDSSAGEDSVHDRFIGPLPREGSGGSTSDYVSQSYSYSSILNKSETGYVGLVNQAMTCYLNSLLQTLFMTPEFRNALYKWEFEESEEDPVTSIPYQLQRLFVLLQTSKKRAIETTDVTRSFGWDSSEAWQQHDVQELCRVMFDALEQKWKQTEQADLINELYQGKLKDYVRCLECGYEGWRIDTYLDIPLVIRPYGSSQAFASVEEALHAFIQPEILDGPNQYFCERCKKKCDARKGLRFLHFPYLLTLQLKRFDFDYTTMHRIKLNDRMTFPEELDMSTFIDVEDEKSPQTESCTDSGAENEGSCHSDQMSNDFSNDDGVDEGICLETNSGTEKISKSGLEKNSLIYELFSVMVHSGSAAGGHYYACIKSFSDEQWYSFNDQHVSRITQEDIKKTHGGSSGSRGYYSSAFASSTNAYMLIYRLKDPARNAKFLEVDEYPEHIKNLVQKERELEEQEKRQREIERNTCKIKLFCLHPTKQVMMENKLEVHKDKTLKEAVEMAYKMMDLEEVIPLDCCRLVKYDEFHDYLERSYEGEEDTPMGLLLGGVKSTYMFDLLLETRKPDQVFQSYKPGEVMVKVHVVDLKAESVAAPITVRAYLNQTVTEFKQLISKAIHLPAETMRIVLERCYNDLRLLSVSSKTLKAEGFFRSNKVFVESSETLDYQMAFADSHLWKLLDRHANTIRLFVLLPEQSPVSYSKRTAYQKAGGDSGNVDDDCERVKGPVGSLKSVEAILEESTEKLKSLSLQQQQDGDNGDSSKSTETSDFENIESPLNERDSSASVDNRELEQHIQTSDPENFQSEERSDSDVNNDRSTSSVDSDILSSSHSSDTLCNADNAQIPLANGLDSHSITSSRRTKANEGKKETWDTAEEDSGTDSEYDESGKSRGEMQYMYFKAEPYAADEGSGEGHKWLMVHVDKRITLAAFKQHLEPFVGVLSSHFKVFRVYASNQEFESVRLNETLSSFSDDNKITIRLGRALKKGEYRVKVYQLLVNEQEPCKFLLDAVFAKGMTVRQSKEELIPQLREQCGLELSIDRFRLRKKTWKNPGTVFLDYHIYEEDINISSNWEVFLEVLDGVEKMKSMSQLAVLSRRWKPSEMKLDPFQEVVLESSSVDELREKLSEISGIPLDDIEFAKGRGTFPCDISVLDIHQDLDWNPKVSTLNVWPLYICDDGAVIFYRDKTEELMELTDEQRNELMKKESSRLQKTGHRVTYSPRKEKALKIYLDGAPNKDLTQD
Outline: as §1

USP48 = target: T3, USP48 (UniProt Q86UV5)
T3 sequence (whole entry): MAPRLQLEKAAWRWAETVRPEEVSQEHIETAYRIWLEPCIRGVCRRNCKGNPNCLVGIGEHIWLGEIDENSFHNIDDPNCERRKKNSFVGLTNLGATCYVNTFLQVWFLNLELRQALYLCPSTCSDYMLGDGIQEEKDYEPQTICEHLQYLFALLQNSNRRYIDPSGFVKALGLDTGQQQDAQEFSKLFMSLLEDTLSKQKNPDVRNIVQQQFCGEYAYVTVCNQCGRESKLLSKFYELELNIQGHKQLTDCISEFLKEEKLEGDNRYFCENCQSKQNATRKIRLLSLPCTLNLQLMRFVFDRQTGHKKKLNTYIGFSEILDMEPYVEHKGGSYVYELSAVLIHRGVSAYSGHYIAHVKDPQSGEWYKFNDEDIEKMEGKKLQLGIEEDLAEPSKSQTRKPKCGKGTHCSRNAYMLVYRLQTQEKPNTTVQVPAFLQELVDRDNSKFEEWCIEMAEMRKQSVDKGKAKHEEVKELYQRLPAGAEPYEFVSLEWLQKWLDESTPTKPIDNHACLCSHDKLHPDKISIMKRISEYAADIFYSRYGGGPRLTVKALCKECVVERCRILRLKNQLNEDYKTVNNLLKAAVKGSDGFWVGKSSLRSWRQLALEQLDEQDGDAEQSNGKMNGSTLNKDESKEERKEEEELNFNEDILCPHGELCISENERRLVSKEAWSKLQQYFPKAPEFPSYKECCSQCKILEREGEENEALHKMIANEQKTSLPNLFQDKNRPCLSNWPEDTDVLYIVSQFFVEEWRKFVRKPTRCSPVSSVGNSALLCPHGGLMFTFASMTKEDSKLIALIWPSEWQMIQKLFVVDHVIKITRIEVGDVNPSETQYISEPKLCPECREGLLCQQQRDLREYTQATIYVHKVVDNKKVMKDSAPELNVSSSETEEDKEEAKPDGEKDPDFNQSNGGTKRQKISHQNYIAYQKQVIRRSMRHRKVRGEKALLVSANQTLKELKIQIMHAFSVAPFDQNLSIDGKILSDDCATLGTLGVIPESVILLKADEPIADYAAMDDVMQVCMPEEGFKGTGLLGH
Outline: as §1

USP5 = target: T4, USP5 (UniProt P45974)
T4 sequence (whole entry): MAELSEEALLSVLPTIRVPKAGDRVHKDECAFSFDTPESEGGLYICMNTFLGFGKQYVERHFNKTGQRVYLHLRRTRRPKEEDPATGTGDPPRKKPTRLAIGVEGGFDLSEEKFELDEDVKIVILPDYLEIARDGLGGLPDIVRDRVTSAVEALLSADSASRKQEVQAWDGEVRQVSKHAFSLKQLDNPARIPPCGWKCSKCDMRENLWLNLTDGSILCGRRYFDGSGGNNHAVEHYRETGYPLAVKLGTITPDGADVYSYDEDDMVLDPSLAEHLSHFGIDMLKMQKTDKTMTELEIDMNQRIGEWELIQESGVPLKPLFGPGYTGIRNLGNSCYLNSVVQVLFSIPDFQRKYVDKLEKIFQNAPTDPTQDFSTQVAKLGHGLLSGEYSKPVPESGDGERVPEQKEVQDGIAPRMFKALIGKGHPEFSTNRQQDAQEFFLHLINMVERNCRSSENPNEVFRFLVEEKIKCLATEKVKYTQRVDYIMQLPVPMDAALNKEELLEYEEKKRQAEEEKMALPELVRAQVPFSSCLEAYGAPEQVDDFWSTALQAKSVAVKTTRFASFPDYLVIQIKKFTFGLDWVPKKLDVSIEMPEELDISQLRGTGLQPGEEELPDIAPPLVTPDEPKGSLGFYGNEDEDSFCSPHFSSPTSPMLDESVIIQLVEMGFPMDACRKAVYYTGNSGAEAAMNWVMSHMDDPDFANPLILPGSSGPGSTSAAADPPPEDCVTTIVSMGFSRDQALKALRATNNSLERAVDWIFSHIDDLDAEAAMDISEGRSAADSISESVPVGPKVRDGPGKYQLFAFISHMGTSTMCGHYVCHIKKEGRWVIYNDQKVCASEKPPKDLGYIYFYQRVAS
Outline: as §1

USP54 = USP54 (UniProt Q70EL1)
Outline: as §1

USP7 = USP7 (UniProt Q93009)
Outline: as §1

USP8 = target: T5, USP8 (UniProt P40818)
T5 sequence (whole entry): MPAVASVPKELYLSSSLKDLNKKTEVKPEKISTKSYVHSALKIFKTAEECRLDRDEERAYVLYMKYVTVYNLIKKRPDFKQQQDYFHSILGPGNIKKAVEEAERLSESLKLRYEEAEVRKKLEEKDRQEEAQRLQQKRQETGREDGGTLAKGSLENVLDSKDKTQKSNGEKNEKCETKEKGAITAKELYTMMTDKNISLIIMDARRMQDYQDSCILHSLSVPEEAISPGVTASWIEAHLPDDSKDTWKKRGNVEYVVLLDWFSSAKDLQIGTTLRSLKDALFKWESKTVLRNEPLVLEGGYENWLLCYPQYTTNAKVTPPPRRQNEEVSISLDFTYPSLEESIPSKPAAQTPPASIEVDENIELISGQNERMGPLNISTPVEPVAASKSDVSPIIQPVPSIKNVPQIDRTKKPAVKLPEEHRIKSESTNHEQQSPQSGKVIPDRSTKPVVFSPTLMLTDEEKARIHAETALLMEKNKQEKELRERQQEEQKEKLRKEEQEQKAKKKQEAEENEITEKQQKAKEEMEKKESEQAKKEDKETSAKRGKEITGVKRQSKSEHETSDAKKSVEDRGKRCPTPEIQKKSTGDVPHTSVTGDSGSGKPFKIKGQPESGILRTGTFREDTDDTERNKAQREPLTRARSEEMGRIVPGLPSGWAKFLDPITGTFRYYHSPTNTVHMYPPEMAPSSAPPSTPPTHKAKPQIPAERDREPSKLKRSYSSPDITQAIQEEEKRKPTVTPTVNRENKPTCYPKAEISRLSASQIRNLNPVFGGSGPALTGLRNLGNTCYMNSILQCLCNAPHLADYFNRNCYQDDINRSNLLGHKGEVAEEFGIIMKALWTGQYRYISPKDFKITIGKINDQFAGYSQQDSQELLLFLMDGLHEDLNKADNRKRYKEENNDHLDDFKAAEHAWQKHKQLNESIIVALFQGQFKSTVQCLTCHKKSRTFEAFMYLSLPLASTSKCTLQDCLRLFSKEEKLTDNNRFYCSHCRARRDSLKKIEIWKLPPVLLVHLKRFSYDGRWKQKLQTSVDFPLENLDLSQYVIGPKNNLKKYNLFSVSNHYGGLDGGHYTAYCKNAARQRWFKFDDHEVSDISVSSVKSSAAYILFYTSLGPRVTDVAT
Outline: as §1

USP9X = USP9X (UniProt Q93008)
Outline: as §1

UniProt O00487 = target: UniProt O00487
Outline: as §1

Measured: log2 ratio of Biotin-Ahx-Ub-VS probe labelling

Chain of USP7 (Q93009 whole entry, looked up): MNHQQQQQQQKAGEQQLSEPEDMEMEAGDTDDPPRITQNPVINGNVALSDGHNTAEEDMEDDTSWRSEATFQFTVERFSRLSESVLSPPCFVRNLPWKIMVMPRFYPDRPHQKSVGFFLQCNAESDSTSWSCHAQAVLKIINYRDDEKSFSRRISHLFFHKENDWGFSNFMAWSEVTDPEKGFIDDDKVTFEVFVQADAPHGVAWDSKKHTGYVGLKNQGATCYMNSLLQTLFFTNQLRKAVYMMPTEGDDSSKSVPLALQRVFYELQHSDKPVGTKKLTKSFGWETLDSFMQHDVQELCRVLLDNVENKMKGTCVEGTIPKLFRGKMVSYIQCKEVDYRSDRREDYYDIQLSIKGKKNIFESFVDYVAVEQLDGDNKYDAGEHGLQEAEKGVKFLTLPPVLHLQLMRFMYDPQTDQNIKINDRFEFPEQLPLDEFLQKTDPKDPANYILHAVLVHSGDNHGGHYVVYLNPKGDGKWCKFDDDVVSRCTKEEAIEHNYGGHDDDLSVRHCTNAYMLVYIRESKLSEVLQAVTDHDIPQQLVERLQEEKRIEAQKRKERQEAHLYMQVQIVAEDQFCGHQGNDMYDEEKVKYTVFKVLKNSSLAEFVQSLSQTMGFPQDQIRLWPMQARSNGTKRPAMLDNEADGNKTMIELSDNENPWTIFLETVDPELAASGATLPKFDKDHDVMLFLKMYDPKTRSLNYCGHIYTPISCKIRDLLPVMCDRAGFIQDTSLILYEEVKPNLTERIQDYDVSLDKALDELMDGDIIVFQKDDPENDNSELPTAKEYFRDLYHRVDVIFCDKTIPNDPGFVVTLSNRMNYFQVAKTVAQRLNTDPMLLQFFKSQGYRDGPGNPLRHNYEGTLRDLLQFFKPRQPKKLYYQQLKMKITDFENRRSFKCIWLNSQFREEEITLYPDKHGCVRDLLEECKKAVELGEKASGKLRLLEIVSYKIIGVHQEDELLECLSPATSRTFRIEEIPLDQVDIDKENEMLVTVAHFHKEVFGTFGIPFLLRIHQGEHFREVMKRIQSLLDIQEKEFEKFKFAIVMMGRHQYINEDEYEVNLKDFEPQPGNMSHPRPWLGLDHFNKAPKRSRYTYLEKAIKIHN
Chain of USP9X (Q93008 whole entry): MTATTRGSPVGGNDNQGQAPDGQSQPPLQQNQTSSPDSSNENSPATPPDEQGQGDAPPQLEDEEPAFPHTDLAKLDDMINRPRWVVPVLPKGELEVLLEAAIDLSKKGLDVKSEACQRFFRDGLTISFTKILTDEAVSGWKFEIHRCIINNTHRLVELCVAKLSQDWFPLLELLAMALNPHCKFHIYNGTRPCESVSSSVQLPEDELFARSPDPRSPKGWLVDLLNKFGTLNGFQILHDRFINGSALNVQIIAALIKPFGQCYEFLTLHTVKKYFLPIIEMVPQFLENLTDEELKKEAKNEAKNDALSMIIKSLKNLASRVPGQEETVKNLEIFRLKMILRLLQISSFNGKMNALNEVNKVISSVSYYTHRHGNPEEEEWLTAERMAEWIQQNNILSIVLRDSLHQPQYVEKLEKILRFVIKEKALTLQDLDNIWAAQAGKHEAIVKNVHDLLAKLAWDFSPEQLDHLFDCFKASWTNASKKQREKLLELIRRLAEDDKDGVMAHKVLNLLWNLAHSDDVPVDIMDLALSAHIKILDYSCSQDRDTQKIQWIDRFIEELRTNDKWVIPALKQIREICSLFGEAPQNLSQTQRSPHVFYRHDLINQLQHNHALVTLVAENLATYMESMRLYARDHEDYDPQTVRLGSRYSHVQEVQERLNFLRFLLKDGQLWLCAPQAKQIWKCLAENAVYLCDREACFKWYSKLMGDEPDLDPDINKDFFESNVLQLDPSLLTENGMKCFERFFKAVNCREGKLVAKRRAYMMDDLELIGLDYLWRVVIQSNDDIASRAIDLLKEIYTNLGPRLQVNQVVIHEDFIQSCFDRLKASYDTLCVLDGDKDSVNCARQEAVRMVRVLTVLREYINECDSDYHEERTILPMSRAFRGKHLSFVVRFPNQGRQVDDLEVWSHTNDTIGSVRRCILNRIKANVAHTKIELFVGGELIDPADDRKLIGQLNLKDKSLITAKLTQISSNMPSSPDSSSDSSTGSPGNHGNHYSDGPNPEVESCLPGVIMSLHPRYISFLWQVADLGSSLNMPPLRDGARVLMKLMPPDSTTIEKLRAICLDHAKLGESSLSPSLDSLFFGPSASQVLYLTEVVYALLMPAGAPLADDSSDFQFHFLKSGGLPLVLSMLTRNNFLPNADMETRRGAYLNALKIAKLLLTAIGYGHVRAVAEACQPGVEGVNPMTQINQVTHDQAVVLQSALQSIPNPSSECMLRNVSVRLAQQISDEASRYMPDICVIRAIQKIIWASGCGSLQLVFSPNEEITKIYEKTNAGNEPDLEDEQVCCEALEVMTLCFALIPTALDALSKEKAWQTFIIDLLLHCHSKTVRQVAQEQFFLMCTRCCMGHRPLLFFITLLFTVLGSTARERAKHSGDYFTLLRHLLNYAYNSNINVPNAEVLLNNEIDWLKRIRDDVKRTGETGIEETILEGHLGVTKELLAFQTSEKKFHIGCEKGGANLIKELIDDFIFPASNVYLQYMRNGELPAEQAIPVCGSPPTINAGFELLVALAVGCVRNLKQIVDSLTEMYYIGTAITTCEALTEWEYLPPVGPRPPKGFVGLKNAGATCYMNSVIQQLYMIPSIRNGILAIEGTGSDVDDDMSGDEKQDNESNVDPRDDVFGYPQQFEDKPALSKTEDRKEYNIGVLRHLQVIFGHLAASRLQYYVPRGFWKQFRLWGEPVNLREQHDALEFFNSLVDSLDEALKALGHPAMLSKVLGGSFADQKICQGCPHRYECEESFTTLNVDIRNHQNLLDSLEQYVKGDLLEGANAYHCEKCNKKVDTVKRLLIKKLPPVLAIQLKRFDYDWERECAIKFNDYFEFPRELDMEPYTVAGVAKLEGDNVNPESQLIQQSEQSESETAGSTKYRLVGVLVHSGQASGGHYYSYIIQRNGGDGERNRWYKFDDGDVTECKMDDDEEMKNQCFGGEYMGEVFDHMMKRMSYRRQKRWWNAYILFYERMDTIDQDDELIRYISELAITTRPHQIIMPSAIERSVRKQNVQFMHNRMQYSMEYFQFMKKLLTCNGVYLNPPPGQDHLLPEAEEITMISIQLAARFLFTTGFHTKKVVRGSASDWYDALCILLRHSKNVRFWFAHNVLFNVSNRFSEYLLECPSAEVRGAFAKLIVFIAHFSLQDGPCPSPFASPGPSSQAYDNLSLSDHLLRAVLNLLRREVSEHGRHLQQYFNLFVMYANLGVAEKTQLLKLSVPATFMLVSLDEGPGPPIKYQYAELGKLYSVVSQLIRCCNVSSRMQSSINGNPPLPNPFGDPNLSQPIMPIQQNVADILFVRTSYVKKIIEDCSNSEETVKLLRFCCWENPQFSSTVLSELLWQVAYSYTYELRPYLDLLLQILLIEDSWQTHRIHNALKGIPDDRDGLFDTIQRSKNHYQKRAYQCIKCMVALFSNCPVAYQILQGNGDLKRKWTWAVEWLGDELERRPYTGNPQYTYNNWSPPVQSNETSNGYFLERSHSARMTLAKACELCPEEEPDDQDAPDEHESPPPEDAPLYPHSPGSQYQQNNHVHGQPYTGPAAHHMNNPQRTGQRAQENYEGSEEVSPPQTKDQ
Chain of UniProt O00487 (O00487 whole entry): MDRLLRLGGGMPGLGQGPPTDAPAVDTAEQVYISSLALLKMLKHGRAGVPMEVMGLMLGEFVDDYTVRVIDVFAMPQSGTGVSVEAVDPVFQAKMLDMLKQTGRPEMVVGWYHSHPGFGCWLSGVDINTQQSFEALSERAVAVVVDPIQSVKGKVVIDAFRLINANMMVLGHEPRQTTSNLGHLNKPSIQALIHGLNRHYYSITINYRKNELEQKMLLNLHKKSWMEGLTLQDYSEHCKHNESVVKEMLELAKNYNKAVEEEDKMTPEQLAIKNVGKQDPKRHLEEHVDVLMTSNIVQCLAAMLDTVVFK
Chain of USP46 (P62068 whole entry): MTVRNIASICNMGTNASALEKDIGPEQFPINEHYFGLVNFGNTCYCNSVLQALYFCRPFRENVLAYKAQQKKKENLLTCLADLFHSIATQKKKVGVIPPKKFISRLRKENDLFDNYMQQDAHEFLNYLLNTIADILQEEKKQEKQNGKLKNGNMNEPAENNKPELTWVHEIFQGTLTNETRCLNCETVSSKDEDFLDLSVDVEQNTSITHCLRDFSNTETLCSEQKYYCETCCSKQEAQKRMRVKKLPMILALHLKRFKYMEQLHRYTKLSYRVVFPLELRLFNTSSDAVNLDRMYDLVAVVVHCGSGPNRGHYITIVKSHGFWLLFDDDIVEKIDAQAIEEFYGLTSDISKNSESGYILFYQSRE

O=C(CCl)N1CCc2nc[nH]c2C1c1ccc(Cl)cc1 (stereo not given)
active: USP48 -1.05 | USP7 -1.31
inactive: USP42 -0.0471 | USP46 -0.363 | USP47 -0.614 | USP5 -0.146 | USP54 0.015 | USP8 0.126 | USP9X -0.619 | UniProt O00487 0.0187
